# Values joined by “and” are separate entries in the source; they are usually repeats but may differ in a detail not shown here. Equal values may be shown once. Records with an inconclusive call do not appear. More than one record can exist for a structure, and the calls need not agree. Active and inactive are the calls of the source. The calls were made as follows, unless noted: active = hit-call score of the fitted dose curve at least 0.9, where 1 is the maximum; inactive = score below 0.9.
# What was measured:
# [1] = BSK_3C_VCAM1: BioMAP Diversity Plus: 3C Assay for Vascular cell adhesion molecule 1 (VCAM1) Biomarker Activity (AID 2282999); details: BioMAP 3C HUVEC, VCAM1 ELISA, cytokine-stimulated; actives raise or lower the signal
# Outline: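 HUVEC primary cells, 24 h compound exposure; VCAM-1 by ELISA; gain/loss of signal fitted bidirectionally vs DMSO baseline.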
# [2] = BSK_4H_Eotaxin3: BioMAP Diversity Plus: 4H Assay for Eotaxin 3 Biomarker Activity (AID 2283000); details: primary human endothelial cells (HUVEC); actives raise or lower the signal;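 also: CCL26 protein level quantified by ELISA in parallel with SRB cytotoxicity check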
# Outline: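 Chemicals were added to human umbilical vein endothelium cultures, and Eotaxin-3 was quantified by ELISA at 24 h. Values were derived by bidirectional fitting with DMSO serving as negative control and activity baseline.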
# [3] = molecular target: human Peroxisome Proliferator-activated Receptor alpha (PPARa), PPARA (gene 5465) (UniProt Q07869); experiment: ATG_PPARa_TRANS: Attagene TRANS-FACTORIAL HepG2 Assay for human Peroxisome Proliferator-activated Receptor alpha (PPARa) (AID 2283001; active = hit-call score of the fitted dose curve at least 0.9, where 1 is the maximum)
# Chain of human Peroxisome Proliferator-activated Receptor alpha (PPARa), PPARA (gene 5465) (Q07869 whole entry, looked up, the tested form may be a part): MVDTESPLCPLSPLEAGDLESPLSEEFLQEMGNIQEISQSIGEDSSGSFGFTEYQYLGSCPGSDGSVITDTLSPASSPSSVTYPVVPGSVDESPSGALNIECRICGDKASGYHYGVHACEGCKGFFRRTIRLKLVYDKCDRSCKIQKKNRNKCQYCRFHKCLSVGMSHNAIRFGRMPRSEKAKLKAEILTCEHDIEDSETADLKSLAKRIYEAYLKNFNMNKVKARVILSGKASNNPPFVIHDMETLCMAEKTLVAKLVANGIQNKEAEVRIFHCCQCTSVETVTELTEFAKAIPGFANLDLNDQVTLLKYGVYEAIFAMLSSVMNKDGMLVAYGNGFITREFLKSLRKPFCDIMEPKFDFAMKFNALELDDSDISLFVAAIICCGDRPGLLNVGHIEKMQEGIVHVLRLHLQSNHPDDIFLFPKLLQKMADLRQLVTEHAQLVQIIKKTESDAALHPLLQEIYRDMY
# Outline: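 Transient HepG2 transfection, GAL4-UAS reporters, NR-Gal4 chimeras; 24 h compound exposure. Readout: reporter transcripts by RT-PCR, 6-FAM primer extension, HpaI digest, capillary electrophoresis. Positive direction vs DMSO baseline.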
# [4] = read-out: Intercellular Adhesion Molecule 1 (ICAM1), ICAM1 (gene 3383); experiment: BSK_3C_ICAM1: BioMAP Diversity Plus: 3C Assay for Intercellular Adhesion Molecule 1 (ICAM1) Biomarker Activity (AID 2283003); details: primary human endothelial cells (HUVEC); actives raise or lower the signal
# Outline: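 Using DMSO as baseline, bidirectional curve fitting was applied to ICAM-1 ELISA signals from HUVEC in the 3C system, measured 24 h after compound addition.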
# [5] = BSK_3C_Proliferation: Cell Proliferation Assessment in the BioMAP Diversity Plus: 3C Assay (AID 2283006); details: primary human endothelial cells (HUVEC);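 as to AC50: potency may reflect either rise or fall in cell number versus DMSO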
# Outline: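 Measured here: sulforhodamine B (0.1%) staining of TCA-fixed sub-confluent umbilical vein endothelial cultures 48 h post-dosing, absorbance 560 nm. DMSO served as negative control and baseline; both signal gain and loss were modelled.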
# [6] = molecular target: Peroxisome proliferator-activated receptor gamma (Homo sapiens) (UniProt P37231); experiment: ATG_PPARg_TRANS: Attagene TRANS-FACTORIAL HepG2 Assay for human Peroxisome Proliferator-activated Receptor-gamma (PPARg) (AID 2283007; active = hit-call score of the fitted dose curve at least 0.9, where 1 is the maximum)
# Chain of Peroxisome proliferator-activated receptor gamma (Homo sapiens) (P37231 whole entry, looked up, the tested form may be a part): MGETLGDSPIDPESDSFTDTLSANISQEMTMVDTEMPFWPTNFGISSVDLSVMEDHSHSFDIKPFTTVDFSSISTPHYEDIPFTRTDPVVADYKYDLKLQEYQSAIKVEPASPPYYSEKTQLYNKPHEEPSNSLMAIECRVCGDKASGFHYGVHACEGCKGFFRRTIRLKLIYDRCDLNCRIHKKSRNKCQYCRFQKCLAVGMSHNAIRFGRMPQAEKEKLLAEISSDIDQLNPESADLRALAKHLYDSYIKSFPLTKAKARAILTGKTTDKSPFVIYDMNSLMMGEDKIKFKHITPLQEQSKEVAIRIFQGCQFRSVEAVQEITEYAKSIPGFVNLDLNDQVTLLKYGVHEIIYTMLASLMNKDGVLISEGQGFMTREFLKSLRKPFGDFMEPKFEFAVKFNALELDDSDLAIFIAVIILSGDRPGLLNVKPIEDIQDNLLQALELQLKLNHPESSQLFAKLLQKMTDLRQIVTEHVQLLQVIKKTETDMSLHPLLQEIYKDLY
# Outline: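 After 24 h of chemical exposure, transfected HepG2 cells carrying PPARγ-Gal4 chimera reporter constructs are lysed for RNA. Reporter transcripts are measured by RT-PCR and capillary electrophoresis with fluorescent labelling, and gain of signal is fitted versus DMSO.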
# [7] = molecular target: Nuclear receptor subfamily 1 group I member 2 (Homo sapiens) (UniProt O75469); experiment: ATG_PXR_TRANS: Attagene TRANS-FACTORIAL HepG2 Assay for human Pregnane X Receptor (PXR) (AID 2283008; active = hit-call score of the fitted dose curve at least 0.9, where 1 is the maximum)
# Chain of Nuclear receptor subfamily 1 group I member 2 (Homo sapiens) (O75469 whole entry, looked up, the tested form may be a part): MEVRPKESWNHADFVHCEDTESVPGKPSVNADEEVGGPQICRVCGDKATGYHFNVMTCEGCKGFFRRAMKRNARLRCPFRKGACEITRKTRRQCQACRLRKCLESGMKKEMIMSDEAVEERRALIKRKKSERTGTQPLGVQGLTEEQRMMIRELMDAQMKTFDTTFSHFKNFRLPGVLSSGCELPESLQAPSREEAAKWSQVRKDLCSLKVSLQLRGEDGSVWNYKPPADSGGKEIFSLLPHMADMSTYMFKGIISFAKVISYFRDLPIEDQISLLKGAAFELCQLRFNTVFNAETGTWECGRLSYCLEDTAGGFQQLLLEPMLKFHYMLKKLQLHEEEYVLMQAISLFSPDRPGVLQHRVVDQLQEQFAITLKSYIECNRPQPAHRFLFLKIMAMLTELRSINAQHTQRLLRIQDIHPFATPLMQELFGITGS
# Outline: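 HepG2 transfected (FuGene 6) with GAL4-UAS reporter units + PXR-Gal4 chimera; dosed 24 h. Total RNA → oligo(dT) RT → PCR → 6-FAM primer extension → HpaI cut → CE. Gain-of-signal vs DMSO.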
# [8] = molecular target: human RAR-related Orphan Receptor beta (RORb), RORB (gene 6096) (UniProt Q92753); experiment: ATG_RORb_TRANS: Attagene TRANS-FACTORIAL HepG2 Assay for human RAR-related Orphan Receptor beta (RORb) (AID 2283010; active = hit-call score of the fitted dose curve at least 0.9, where 1 is the maximum)
# Chain of human RAR-related Orphan Receptor beta (RORb), RORB (gene 6096) (Q92753 whole entry, looked up, the tested form may be a part): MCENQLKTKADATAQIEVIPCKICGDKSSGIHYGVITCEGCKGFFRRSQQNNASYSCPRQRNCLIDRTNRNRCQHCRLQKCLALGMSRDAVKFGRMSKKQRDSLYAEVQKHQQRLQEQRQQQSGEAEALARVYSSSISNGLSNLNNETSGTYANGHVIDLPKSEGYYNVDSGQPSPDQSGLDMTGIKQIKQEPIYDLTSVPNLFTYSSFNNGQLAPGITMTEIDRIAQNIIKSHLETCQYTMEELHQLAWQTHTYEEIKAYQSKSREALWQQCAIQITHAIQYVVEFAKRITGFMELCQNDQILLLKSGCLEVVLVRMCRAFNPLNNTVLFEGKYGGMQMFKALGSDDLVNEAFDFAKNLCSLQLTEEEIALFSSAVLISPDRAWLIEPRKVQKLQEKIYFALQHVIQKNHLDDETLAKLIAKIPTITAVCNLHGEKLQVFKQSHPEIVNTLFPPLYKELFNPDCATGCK
# Outline: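 Multiplexed transcription-factor reporter assay: HepG2 cells transiently carrying NR-Gal4/GAL4-UAS constructs, 24 h treatment, mRNA quantified by RT-PCR plus capillary electrophoresis fluorescence; activity scored as induction over DMSO.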
# [9] = molecular target: human RAR-related Orphan Receptor gamma (RORg), RORC (gene 6097) (UniProt P51449); experiment: ATG_RORg_TRANS: Attagene TRANS-FACTORIAL HepG2 Assay for human RAR-related Orphan Receptor gamma (RORg) (AID 2283011; active = hit-call score of the fitted dose curve at least 0.9, where 1 is the maximum)
# Chain of human RAR-related Orphan Receptor gamma (RORg), RORC (gene 6097) (P51449 whole entry, looked up, the tested form may be a part): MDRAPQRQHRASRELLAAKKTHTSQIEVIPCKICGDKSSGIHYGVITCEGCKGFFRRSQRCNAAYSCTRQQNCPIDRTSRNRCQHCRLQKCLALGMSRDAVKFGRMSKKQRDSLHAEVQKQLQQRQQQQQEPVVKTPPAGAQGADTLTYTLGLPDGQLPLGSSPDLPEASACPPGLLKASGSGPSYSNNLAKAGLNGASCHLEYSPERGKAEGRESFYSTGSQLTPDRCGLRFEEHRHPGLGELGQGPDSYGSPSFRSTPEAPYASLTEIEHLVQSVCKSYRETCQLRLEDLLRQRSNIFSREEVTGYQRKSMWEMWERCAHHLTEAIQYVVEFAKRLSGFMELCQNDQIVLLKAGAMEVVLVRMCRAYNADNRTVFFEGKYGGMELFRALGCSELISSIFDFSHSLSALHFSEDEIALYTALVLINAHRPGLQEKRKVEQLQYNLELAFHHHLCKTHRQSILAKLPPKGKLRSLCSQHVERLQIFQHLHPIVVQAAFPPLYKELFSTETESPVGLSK
# Outline: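 First, HepG2 liver cells were transfected with GAL4-UAS-driven reporter constructs and the RORg-Gal4 fusion. Next, they were treated with chemical for 24 h. Finally, reporter mRNA was quantified by RT-PCR and capillary electrophoresis, with upward activity fitted against DMSO.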
# [10] = molecular target: Retinoic acid receptor RXR-alpha (Homo sapiens) (UniProt P19793); experiment: ATG_RXRa_TRANS: Attagene TRANS-FACTORIAL HepG2 Assay for human Retinoid X Receptor alpha (RXRa) (AID 2283012; active = hit-call score of the fitted dose curve at least 0.9, where 1 is the maximum)
# Chain of Retinoic acid receptor RXR-alpha (Homo sapiens) (P19793 whole entry, looked up, the tested form may be a part): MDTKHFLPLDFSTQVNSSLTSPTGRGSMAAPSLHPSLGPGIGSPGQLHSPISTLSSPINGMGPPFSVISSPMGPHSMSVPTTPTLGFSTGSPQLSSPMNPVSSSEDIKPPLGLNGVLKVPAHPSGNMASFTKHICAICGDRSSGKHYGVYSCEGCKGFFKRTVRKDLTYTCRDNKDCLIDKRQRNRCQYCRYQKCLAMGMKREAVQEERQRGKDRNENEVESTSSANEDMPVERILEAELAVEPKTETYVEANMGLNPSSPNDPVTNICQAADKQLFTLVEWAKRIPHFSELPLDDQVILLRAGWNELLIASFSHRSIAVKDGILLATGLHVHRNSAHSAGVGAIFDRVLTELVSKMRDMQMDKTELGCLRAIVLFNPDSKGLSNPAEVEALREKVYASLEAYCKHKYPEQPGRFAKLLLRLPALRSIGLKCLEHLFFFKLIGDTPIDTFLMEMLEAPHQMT
# Outline: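 Chimeric NR-GAL4 trans-activation in HepG2, 24 h treatment; reporter transcripts quantified by fluorescence on capillary electrophoresis, analysed for upward change from DMSO.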
# [11] = molecular target: human Retinoid X Receptor beta (RXRb), RXRB (gene 6257) (UniProt P28702); experiment: ATG_RXRb_TRANS: Attagene TRANS-FACTORIAL HepG2 Assay for human Retinoid X Receptor beta (RXRb) (AID 2283013; active = hit-call score of the fitted dose curve at least 0.9, where 1 is the maximum)
# Chain of human Retinoid X Receptor beta (RXRb), RXRB (gene 6257) (P28702 whole entry, looked up, the tested form may be a part): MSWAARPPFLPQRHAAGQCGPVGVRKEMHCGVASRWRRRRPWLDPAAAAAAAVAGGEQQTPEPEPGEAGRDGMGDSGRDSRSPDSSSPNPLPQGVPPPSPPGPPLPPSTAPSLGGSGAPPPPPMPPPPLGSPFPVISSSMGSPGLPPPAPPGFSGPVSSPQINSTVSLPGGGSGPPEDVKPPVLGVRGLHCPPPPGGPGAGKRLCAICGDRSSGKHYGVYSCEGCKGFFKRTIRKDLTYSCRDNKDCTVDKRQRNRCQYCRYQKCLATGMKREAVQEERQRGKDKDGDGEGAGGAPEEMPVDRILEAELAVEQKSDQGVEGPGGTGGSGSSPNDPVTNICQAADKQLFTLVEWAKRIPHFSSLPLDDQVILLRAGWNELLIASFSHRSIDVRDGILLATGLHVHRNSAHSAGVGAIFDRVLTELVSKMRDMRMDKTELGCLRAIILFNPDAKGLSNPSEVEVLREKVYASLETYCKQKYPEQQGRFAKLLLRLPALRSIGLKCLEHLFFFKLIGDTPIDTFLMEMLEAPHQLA
# Outline: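 After a 24 h incubation with test chemical, transfected HepG2 cells carrying NR-Gal4 fusions and GAL4-UAS reporter transcription units yield RNA whose reporter cDNA is FAM-labelled, HpaI-cut and sized by capillary electrophoresis; increases over DMSO are scored.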
# [12] = molecular target: human Thyroid Receptor alpha (THRa1), THRA (gene 7067) (UniProt P10827); experiment: ATG_THRa1_TRANS: Attagene TRANS-FACTORIAL HepG2 Assay for human Thyroid Receptor alpha (THRa1) (AID 2283014; active = hit-call score of the fitted dose curve at least 0.9, where 1 is the maximum)
# Chain of human Thyroid Receptor alpha (THRa1), THRA (gene 7067) (P10827 whole entry, looked up, the tested form may be a part): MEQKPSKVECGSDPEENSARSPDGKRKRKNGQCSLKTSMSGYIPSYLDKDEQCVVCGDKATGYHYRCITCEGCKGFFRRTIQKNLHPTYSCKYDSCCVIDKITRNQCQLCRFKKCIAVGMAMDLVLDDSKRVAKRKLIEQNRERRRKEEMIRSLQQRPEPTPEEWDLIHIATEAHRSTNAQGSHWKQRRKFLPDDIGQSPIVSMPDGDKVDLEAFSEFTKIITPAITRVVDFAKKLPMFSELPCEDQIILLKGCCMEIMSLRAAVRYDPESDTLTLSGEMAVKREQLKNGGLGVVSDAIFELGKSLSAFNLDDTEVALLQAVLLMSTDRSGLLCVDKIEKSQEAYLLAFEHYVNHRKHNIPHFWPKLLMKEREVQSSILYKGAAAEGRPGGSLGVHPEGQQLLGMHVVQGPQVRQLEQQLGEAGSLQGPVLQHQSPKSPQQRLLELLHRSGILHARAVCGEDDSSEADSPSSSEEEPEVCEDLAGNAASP
# Outline: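 Reporter transcript induction, read by capillary electrophoresis of 6-FAM-labelled RT-PCR products, reflects activity of a transfected THRa1-Gal4 fusion in HepG2 liver cells. Cells were dosed for 24 h; activity was fitted in the positive direction against DMSO.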
# [13] = read-out: E-selectin (Homo sapiens) (UniProt P16581); experiment: BSK_3C_Eselectin: BioMAP Diversity Plus: 3C Assay for Eselectin Biomarker Activity (AID 2283015); details: primary human endothelial cells (HUVEC); actives raise or lower the signal;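 as to outcome: cell surface E-selectin protein quantified by ELISA 24 h after dosing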
# Outline: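 ELISA read-out of E-selectin on endothelial monolayers after 24 h chemical treatment. Human umbilical vein primary cells served as the system, with DMSO defining baseline activity for bidirectional fitting.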
# [14] = read-out: Interleukin-1 alpha (IL1a), IL1A (gene 3552); experiment: BSK_BE3C_IL1a: BioMAP Diversity Plus: BE3C Assay for Interleukin-1 alpha (IL1a) Biomarker Activity (AID 2283016); details: primary human bronchial epithelial cells; actives raise or lower the signal
# Outline: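 Measured in human lung primary bronchial epithelial cells: IL-1a by ELISA at 24 h after dosing, with bidirectional fitting against DMSO.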
# [15] = read-out: Monocyte Chemoattractant Protein-1 (MCP1), CCL2 (gene 6347); experiment: BSK_3C_MCP1: BioMAP Diversity Plus: 3C Assay for Monocyte Chemoattractant Protein-1 (MCP1) Biomarker Activity (AID 2283017); details: primary human endothelial cells (HUVEC); actives raise or lower the signal
# Outline: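 ELISA read-out of MCP-1 from human umbilical vein endothelial cell cultures harvested 24 h post-dosing. Gain or loss of signal was fitted relative to DMSO.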
# [16] = read-out: Monocyte Chemoattractant Protein-1 (MCP1), CCL2 (gene 6347); experiment: BSK_4H_MCP1: BioMAP Diversity Plus: 4H Assay for Monocyte Chemoattractant Protein-1 (MCP1) Biomarker Activity (AID 2283018); details: primary human endothelial cells (HUVEC); actives raise or lower the signal
# Outline: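 Primary human umbilical vein endothelium is exposed to chemical for 24 h before MCP-1 is assayed by ELISA. Concentration-response fitted bidirectionally relative to DMSO.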
# [17] = molecular target: human Peroxisome Proliferator-activated Receptor delta (PPARd), PPARD (gene 5467) (UniProt Q03181); experiment: ATG_PPARd_TRANS: Attagene TRANS-FACTORIAL HepG2 Assay for human Peroxisome Proliferator-activated Receptor delta (PPARd) (AID 2283002; active = hit-call score of the fitted dose curve at least 0.9, where 1 is the maximum)
# Outline: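 Fluorescence from capillary electrophoresis of labelled RT-PCR reporter fragments gives the signal; DMSO sets baseline. Cells: HepG2 transiently carrying GAL4-UAS reporter units plus chimeric nuclear receptor-Gal4 proteins, exposed to chemicals for 24 h.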
# [18] = molecular target: human Retinoic Acid Receptor beta (RARb), RARB (gene 5915) (UniProt P10826); experiment: ATG_RARb_TRANS: Attagene TRANS-FACTORIAL HepG2 Assay for human Retinoic Acid Receptor beta (AID 2283004; active = hit-call score of the fitted dose curve at least 0.9, where 1 is the maximum)
# Chain of human Retinoic Acid Receptor beta (RARb), RARB (gene 5915) (P10826 whole entry, looked up): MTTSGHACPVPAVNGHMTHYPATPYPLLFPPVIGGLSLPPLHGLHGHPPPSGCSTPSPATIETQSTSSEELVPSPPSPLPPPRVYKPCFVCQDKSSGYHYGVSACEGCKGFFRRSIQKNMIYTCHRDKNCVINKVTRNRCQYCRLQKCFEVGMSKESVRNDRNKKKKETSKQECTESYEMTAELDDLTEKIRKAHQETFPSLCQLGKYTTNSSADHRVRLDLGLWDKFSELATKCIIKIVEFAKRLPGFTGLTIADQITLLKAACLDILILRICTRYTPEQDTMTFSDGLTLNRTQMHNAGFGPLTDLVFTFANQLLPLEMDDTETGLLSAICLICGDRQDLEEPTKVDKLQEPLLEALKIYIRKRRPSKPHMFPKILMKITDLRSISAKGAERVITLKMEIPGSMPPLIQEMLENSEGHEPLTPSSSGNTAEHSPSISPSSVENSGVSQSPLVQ
# Outline: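 Transient transfection of HepG2 with multiple reporter units → chemical dosing, 24 h → total RNA isolation → RT with oligo(dT) → reporter-specific PCR, 6-FAM primer extension, HpaI digest → capillary electrophoresis. Positive direction vs DMSO control.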
# [19] = molecular target: Retinoic acid receptor alpha (Homo sapiens) (UniProt P10276); experiment: ATG_RARa_TRANS: Attagene TRANS-FACTORIAL HepG2 Assay for human Retinoic Acid Receptor alpha (RARa) (AID 2283005; active = hit-call score of the fitted dose curve at least 0.9, where 1 is the maximum)
# Outline: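 HepG2 transiently transfected with multiplex GAL4-UAS reporter units including a human RARa–GAL4 chimera; 24 h compound exposure. Reporter mRNA quantified by RT-PCR, 6-FAM labeling and capillary electrophoresis; gain of signal versus DMSO.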
# [20] = molecular target: human Retinoic Acid Receptor gamma (RARg), RARG (gene 5916) (UniProt P13631); experiment: ATG_RARg_TRANS: Attagene TRANS-FACTORIAL HepG2 Assay for human Retinoic Acid Receptor gamma (RARg) (AID 2283009; active = hit-call score of the fitted dose curve at least 0.9, where 1 is the maximum)
# Outline: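 Gain-of-signal relative to DMSO is reported from fluorescent capillary electrophoresis of RT-PCR reporter products. These came from HepG2 cells expressing transfected RARg-GAL4 chimeras with UAS reporters, harvested 24 h after dosing.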
# Chain of E-selectin (Homo sapiens) (P16581 whole entry, looked up): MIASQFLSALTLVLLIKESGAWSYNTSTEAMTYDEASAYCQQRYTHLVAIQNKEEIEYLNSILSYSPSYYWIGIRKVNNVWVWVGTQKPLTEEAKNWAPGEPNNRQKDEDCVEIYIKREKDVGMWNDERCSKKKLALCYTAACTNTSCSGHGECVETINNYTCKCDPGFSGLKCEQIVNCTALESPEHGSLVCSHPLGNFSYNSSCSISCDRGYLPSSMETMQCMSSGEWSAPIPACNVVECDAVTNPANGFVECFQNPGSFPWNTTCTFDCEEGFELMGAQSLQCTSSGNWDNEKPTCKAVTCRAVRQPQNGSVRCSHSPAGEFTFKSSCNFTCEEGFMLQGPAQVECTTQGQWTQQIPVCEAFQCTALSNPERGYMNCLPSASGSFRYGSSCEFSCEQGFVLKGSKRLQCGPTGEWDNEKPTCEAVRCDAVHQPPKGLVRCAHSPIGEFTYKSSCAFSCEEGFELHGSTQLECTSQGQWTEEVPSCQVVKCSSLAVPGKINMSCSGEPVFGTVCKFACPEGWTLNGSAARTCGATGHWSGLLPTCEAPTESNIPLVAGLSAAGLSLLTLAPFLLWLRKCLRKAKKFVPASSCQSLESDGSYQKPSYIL
compound,measurement,setting,value
S=C(S)NCCNC(=S)S.[Mn+2].[S-]C([S-])=NCCN=C([S-])[S-].[Zn+2],AC50,[1],7.78 µM (active) and 7.28 µM (active) and 10 µM (active)
same,outcome,[1],inactive
same,outcome,[2],inactive
same,outcome,[3],inactive
same,outcome,[4],inactive
same,outcome,[5],inactive
same,outcome,[6],inactive
same,AC50,[7],12 µM (active) and 18.7 µM (active)
same,outcome,[7],inactive
same,outcome,[8],inactive
same,outcome,[9],inactive
same,outcome,[10],inactive
same,AC50,[11],20.4 µM (active)
same,outcome,[11],inactive
same,outcome,[12],inactive
same,outcome,[13],inactive
same,outcome,[14],inactive
same,outcome,[15],inactive
same,outcome,[16],inactive
Cc1nn(C)c(Oc2ccccc2)c1C=NOCc1ccc(C(=O)OC(C)(C)C)cc1,AC50,[1],32.5 µM (active)
same,outcome,[2],inactive
same,outcome,[3],inactive
same,outcome,[17],inactive
same,outcome,[4],inactive
same,outcome,[18],inactive
same,outcome,[19],inactive
same,AC50,[5],7.65 µM (active)
same,AC50,[6],1.88 µM (active)
same,outcome,[7],inactive
same,outcome,[20],inactive
same,outcome,[8],inactive
same,outcome,[9],inactive
same,outcome,[10],inactive
same,outcome,[11],inactive
same,AC50,[12],0.109 µM (active)
same,AC50,[13],20 µM (active)
same,outcome,[14],inactive
same,AC50,[16],6.16 µM (active)
CCOC(=O)C(C)Oc1ccc(Oc2nc3ccc(Cl)cc3o2)cc1 (stereo not given),outcome,[1],inactive
same,outcome,[2],inactive
same,outcome,[4],inactive
same,outcome,[18],inactive
same,outcome,[5],inactive
same,outcome,[7],inactive
same,outcome,[10],inactive
same,outcome,[11],inactive
same,outcome,[12],inactive
same,outcome,[13],inactive
same,outcome,[14],inactive
same,outcome,[16],inactive

# Source: PubChem BioAssay (EPA / NIEHS)
